Only a selection was taken, and hits are over-represented in it overall.
ST2 IL33 inh – inhibitors of human ST2 (IL1RL1) binding to IL-33, primary screen, biochemical, AlphaLISA | Interleukin-1 receptor-like 1 (Homo sapiens), Q01638 | AlphaLISA ST2-Fc/biotin-IL-33 interaction, 1 h | inhibition, % for hits at 17 µM | 2.3% of 78,000 active | AID 1259354, 2018; in the data active means inhibition above about 30%
Target sequence (Q01638 whole entry, looked up): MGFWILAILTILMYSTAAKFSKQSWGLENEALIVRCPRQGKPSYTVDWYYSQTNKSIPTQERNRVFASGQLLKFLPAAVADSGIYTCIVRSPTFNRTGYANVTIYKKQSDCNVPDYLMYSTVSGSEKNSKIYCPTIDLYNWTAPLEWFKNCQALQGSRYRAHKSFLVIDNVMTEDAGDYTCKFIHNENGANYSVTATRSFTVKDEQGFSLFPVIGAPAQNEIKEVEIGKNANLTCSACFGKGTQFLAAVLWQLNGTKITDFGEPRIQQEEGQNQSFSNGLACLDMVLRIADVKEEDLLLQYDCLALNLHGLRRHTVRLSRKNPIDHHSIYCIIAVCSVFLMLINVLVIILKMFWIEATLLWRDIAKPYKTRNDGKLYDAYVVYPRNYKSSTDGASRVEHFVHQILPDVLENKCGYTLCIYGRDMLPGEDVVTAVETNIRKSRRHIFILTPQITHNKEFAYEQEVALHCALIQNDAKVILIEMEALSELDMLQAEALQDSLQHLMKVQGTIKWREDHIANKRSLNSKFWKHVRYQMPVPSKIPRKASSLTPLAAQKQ
Large screens that a line does not name were inactive; ! = not active in a repeat.

Cc1ccc(N(CC(=O)Nc2ccccc2C(N)=O)S(=O)(=O)c2ccccc2)cc1C	none
CC(=O)NC(=O)c1cc2cc(Br)ccc2oc1=Nc1ccccc1F	none
CC(NC(=O)CN(c1ccc(F)cc1)S(=O)(=O)c1ccccc1)c1ccccc1 (stereo not drawn)	none
Cc1cc(Nc2ccccc2)nc(Nc2ccc(NC(=O)c3cccc(Br)c3)cc2)n1	none
O=C(CN1C(=O)c2ccccc2C1=O)N1CCCC(Nc2cccc(F)c2)C1 (stereo not drawn)	none
O=C(CCc1ccccc1)N(c1ccc(Br)cc1)C1C=CS(=O)(=O)C1 (stereo not drawn)	none
NC(=O)CC(NC(=O)c1ccco1)C(=O)O (stereo not drawn)	none
O=C(CN1C(=O)S/C(=C\C=C\c2ccccc2)C1=O)Nc1ccc(C(=O)O)cc1	ST2 IL33 inh 32.0%
COc1ccc(/C=C2/c3cc(C)ccc3-c3ncccc32)cc1	ST2 IL33 inh 31.0%
CC(=O)N(c1ccc2oc3c(c2c1)CCCC3)S(=O)(=O)c1cc([N+](=O)[O-])ccc1C	none
COc1ccc(Nc2cc(C)nc(Nc3ccc(NC(=O)c4ccc(C(F)(F)F)cc4)cc3)n2)cc1	none
O=C1OC(c2cccc(F)c2)=N/C1=C/c1ccc(-c2ccccc2[N+](=O)[O-])o1	none
CC(C)c1noc([C@@H]2C[C@@H](O)CN2Cc2cc3ccccc3o2)n1	ST2 IL33 inh 38.0%
O=[N+]([O-])c1ccc(-c2cn3cc(Br)ccc3n2)cc1	ST2 IL33 inh 31%
CC1=N/C(=C\c2ccc(OC(F)F)cc2)C(=O)O1	none
Cc1nc2ccccc2c2c1C(=O)N(C(C)Cc1ccccc1)C2=O (stereo not drawn)	ST2 IL33 inh 34%
c1cc(CN(Cc2ccsc2)CC2CCCO2)c2[nH]ccc2c1 (stereo not drawn)	none
Cc1ccc(CCNC(=O)c2cccn3c(=O)c4c5c(sc4nc23)CCCC5)cc1	none
O=[N+]([O-])c1ccccc1Oc1ccccc1	ST2 IL33 inh 30%
COc1ccc(Br)cc1C(=O)Nc1ccc(F)c(Cl)c1	none
C=CCNC(=O)C(=O)Nc1ccc(Cl)cc1	none
Cc1ccc(O)c(CCc2ccc(O)c(S(=O)(=O)O)c2)n1	none
COc1ccc(-c2c3c(=O)n(C)c(=O)n(C)c3c3cccnn23)cc1	none
CCOC(=O)c1c(-c2ccccc2)oc2cc(Br)c(OC(C)=O)cc12	none
Cc1ccnc(NC(=O)COc2cc(C)c(Cl)c(C)c2)c1	none
Cc1ccccc1NCN1C(=O)c2ccc(Br)cc2C1=O	none
Cc1nc(CNC(C)COc2ccccc2)cs1 (stereo not drawn)	none
COc1cc(OC)cc(C(=O)Nc2nc3ccc4sc(C)nc4c3s2)c1	none
O=C(O)c1cccc2c1NC(c1ccccc1Br)C1CC=CC21 (stereo not drawn)	none
O=c1c2ccccc2ncn1CCCCSc1ccc(Cl)cc1	none
CC(CCO)Nc1nc2c(c(=O)n(C)c(=O)n2C)n1Cc1ccccc1F (stereo not drawn)	none
CCC(C)N(Cc1cccnc1)C(=O)c1cc(-c2cnn(C)c2C)n[nH]1 (stereo not drawn)	none
N#CSC(C#N)Cc1ccccc1 (stereo not drawn)	ST2 IL33 inh 33.0%
COc1ccc2oc(C(=O)c3ccccc3)c(N)c2c1	ST2 IL33 inh 35%
COc1ccc2cc3cc(C(=O)Nc4ccc(OC)c(Cl)c4)sc3nc2c1	ST2 IL33 inh 38%
Cc1ccc(/C=C(\C#N)c2nc3ccc(C)cc3[nH]2)cc1	ST2 IL33 inh 32%
COc1cccc2ccc(/C=C/c3ccc4c(c3)OCO4)nc12	none
CC(CCc1ccco1)NC1CCC2(CCNCC2)CC1 (stereo not drawn)	none
CC(=O)N(CN1C(=O)c2cccc([N+](=O)[O-])c2C1=O)c1ccc(C)cc1	none
CCOc1ccc(/C=C2\N=C(SC)SC2=O)cc1	ST2 IL33 inh 44%
COc1ccc(CCN2CCC(CN(C)C(=O)CN3CCCCC3=O)CC2)cc1	none
O=C(NCc1ccc(F)cc1)C1C2C=CC3(CN(Cc4cccs4)C(=O)C13)O2 (stereo not drawn)	none
O=C(CN(C1CCCCC1)S(=O)(=O)c1ccc(Br)cc1)NC1CC1	none
NS(=O)(=O)c1ccc(F)c(C(=O)N2CCOC(Cc3ccccc3)C2)c1 (stereo not drawn)	none
Cc1ccc(-n2nc3ccc(NC(=O)COc4ccccc4)cc3n2)cc1Cl	none
NC(=O)CCNC(=O)C1=C[C@@H](NC(=O)Cc2cccs2)[C@@H](O)[C@H](O)C1	none
CCOc1cc(C2Nc3ccccc3-c3nnc(SCC)nc3O2)ccc1O (stereo not drawn)	none
O=S(=O)(c1ccc(-c2csc(=Nc3ccc(Cl)cc3)n2CCCO)cc1)N1CCCC1	ST2 IL33 inh 40.0%
Cc1nc(N(C)C2CCCCC2)ncc1C(C)NC(=O)c1ocnc1C (stereo not drawn)	none
O=C(Cc1ccccc1)N1CCN=C1SCc1ccccc1Cl	none
COc1ccc(CCNC(=O)c2cccn3c(=O)c4sccc4nc23)cc1OC	none
Cc1cc(CN2CCC(n3cc(-c4cc(F)cc(F)c4)nn3)CC2)n[nH]1	none
CCOc1cccc2sc(N3CCCC3)nc12	none
COc1ccc(C2CC(c3cccs3)=NN2S(=O)(=O)c2ccc(C)cc2)cc1 (stereo not drawn)	ST2 IL33 inh 32%!
Cc1cccc(-c2noc([C@@H]3C[C@@H](O)CN3Cc3cccs3)n2)c1	none
Cc1cc(NC(=O)c2sc3cc(F)ccc3c2Cl)no1	none
COc1ccc(C2=Nn3c(nnc3-c3ccccc3)SC2)cc1	none
Cc1cccnc1CN1CCN(Cc2nc[nH]c2C)CC1	none
O=[N+]([O-])c1ccc(N2CCN(Cc3ccc(Br)o3)CC2)cc1	ST2 IL33 inh 38%
COc1ccc(-c2nc(SCC(=O)NCc3ccco3)c(-c3ccc(OC)cc3)[nH]2)cc1	none
CCOC(=O)c1c(-c2ccccc2)csc1NC(=O)c1noc2c1CCCCC2	none
O=c1[nH]nc(C[N+](=O)[O-])c2ccccc12	ST2 IL33 inh 30.0%
O=C(Nc1nc2ccc3ccccc3c2s1)c1cccc(N2C(=O)CCC2=O)c1	none
C=CCC(=O)N1CCC2(CCCN(Cc3cccc(OC)c3)C2=O)C1 (stereo not drawn)	none
COc1ccccc1/C=C/C1=NC(=C\c2cccc(Cl)c2Cl)/C(=O)O1	none
CC1CN(S(=O)(=O)c2ccc(Cl)c(C(=O)Nc3ccccc3[N+](=O)[O-])c2)CC(C)O1 (stereo not drawn)	none
C=CCOc1ccc(/C=C2/SC(N3CCOCC3)=NC2=O)cc1	none
COc1ccc(N2S(=O)(=O)c3ccccc3S2(=O)=O)c(OC)c1	none
COc1ccc(OC)c(S(=O)(=O)Nc2c(C(C)C)cccc2C(C)C)c1	none
CC1CCc2[nH]nc(C(=O)N3CCC4(CC3)C(=O)N(C)c3ccccc34)c2C1 (stereo not drawn)	none
CSc1nnc2c(n1)OC(/C=C/c1ccco1)Nc1ccc(Br)cc1-2 (stereo not drawn)	none
FC(F)(F)c1ccc(N2CCN(Cc3ccccc3)CC2)nc1	none
CCCCNC(=O)c1cc2cc3cc(OC)ccc3nc2s1	none
CCc1[nH]c2c(CNC(=O)C3CCOCC3)cc(C)cc2c1C	none
O=C(NCCc1ccco1)C1CC(Cc2ccc(F)cc2)=NO1 (stereo not drawn)	none
COc1ccccc1OCc1nc(C#N)c(NCc2cccnc2)o1	none
O=C(c1ccc2nc3ccccc3c(=O)n2c1)N1CCN(Cc2ccc3c(c2)OCO3)CC1	none
O=[N+]([O-])c1ccccc1-c1ccc(/C=C/c2ccncc2)o1	ST2 IL33 inh 49%
COc1ccc(Nc2cc(C)nc(Nc3ccc(NC(=O)CCC4CCCC4)cc3)n2)cc1	ST2 IL33 inh 30%
